Results reported in PubChem BioAssay AID743279 (National Center for Advancing Translational Sciences (NCATS), 2014).
Screen size: about 360,000 compounds; about 17,000 (4.7%) were called active. Inconclusive results (about 5%) are left out. Cut-off read from the data, not from the text of the source: active = activity change below about -50%; inconclusive = mostly about -30% to -49%; inactive = weaker than that. Many of the other results were omitted from the sample, so actives are more common in it than they were.

Assay: qHTS for Inhibitors of Inflammasome Signaling: IL-1-beta AlphaLISA Primary Screen
Details: THP-1 LPS/ATP IL-1B secretion, 16 h; at 57.5 µM, active compounds read low
Excerpt: Inflammasomes are a set of intracellular multi-protein complexes that enable autocatalytic activation of inflammatory caspases and drive the innate immune response to counter harmful agents. […] A qHTS assay, based on AlphaLISA technology, was developed to screen the Molecular Libraries Small Molecule Repository (MLSMR) to look for novel inflammasome inhibitors. The assay detects IL-1B using AlphaLISA anti-IL-1B acceptor and donor beads. A decreased emission signal, indicating reduced IL-1B secretion, is the desired outcome for this assay. NIH Chemical Genomics Center [NCGC] NIH Molecular Libraries Probe Centers Network [MLPCN] MLPCN Grant: MH095513 Assay Provider: Shyam Biswal Ph.D., Johns Hopkins University Immunity. 2012 Jul 27;37(1):85-95. PMID: 22819042 [2] Curr Pharm Des. 2012;18(16):2320-8. PMID: 22390695
Three microliters containing 3000 THP-1 cells were dispensed into the wells of solid, white, tissue culture treated Greiner 1,536-well plates. Library compounds and positive control, Glyburide, were pin-transferred (23 nL) by a Kalypsys pin-tool equipped with a 1,536-pin array, resulting in final compound concentration ranges of 2.5 nM to 57.5 uM. After 1 hr of cell culture incubation (37 °C, 5% CO2), 1 microL of 1 microg/mL lipopolysaccharide (250 ng/mL, final) and 5 mM ATP (1.25 mM, final) were added to stimulate the cells. After 16 hr of cell culture incubation with the compounds, 1.5 uL of anti-IL-1B acceptor beads (6 ug/mL, final) and biotinylated antibody (0.6 nM, final) were added to the plate, followed by a 1 hr incubation at ambient temperature. To detect the secreted IL-1B, 1.5 uL of AlphaLISA SA-Donor beads (24 ug/mL, final) were added, followed by 30 min of incubation in the dark at ambient temperature. The AlphaLISA signal was read by a PerkinElmer EnVision plate reader with an ultrasensitive luminescence detector and 1536 Plate HTS AlphaScreen aperture (excitation of 680nm and emission of 615nm).
% is set by controls: 0 for no effect and ±100 for the full control effect.

Activity change, active:
CCOc1c(Br)cc(/C=C2\C(=O)N(CCC#N)N=C2C)cc1OC -62.4%
CN(C)c1ccc(/C=N/NC(=O)c2ccc(Cn3cc(Br)cn3)o2)cc1 -53%
Clc1ccc(-c2cc(C3CCNCC3)[nH]n2)c(Cl)c1 -79.9%
C[C@@H]1C[C@@H]2O[C@H]2/C=C\C=C\C(=O)Cc2c(Cl)c(O)cc(O)c2C(=O)O1 -108%
O=C(Nc1ccncc1)c1c(F)cccc1F -66.7%
N#Cc1nc(COc2ccc(-c3ccccc3)cc2)oc1NCc1cccnc1 -79.6%
O=C(OCc1ccc(-c2ccccc2)cc1)c1cccc(O)c1 -71.1%
CCN1CCN(c2sc(S(C)(=O)=O)nc2S(=O)(=O)c2ccc(Cl)cc2)CC1 -97.8%
COc1ccc(Oc2c(Cl)cnn(-c3ccccc3)c2=O)cc1 -118%
O=C(CSc1ncn[nH]1)Nc1ccc(Br)cc1Br -53.6%
CC(=O)Nc1ccc(-c2csc(NC(=O)Nc3ccccc3)n2)cc1 -57.5%

Activity change, inactive:
O=C(NCc1ccc(F)cc1)c1cc(C2CCCCN2C(=O)c2cccs2)on1 (configuration not stated) -12.4%
CCC(C)N(C(=O)CSc1ncnc2c1cnn2-c1ccccc1)C1CCS(=O)(=O)C1 (configuration not stated) -9.61%
CN1C(=O)C(CC(=O)Nc2ccccc2)S/C1=N/c1nccs1 (configuration not stated) -2.9%
CN1CCN(c2ccc3c(c2)OC[C@H](Cc2ccccc2)NS3(=O)=O)CC1 2.92%
COc1ccccc1Cc1c(-c2ccc(Cl)cc2)nc2ccc(Cl)cn12 16.9%
OCCC#Cc1ccc(N2C(c3ccsc3)=Cc3ccc(F)cc3C2c2c[nH]c3ccccc23)cc1 (configuration not stated) -15.9%
Cc1ccc(C(=O)N[C@H](C(=O)N2CCN(c3ncccn3)CC2)C(C)C)cc1 -11.5%
O=C(Cn1cc(C(=O)C2CC2)c2ccccc21)Nc1ccccc1Cl -2.81%
O=C(C1=C[C@H](c2coc3ccccc3c2=O)C[C@H](OCc2ccc(CO)cc2)O1)N1CCOCC1 -3.08%
CCCCCc1c(-c2cccc(Br)c2)ncn1CCc1ccccc1OC -27.9%
O=C(CN1CCCCC1)N1c2ccccc2Sc2ccc(C(F)(F)F)cc21 -13.4%
CN1OC[C@@H]2CN(C(=O)C(C)(C)C)[C@H](c3ccc(-n4ccnc4)cc3)C[C@@H]21 -20.8%
COc1ccc(CN2C(=O)C(CC(=O)NC3CCCCC3)CC(C(=O)N3CCOCC3)=C2C)cc1 (configuration not stated) -7.47%
N#Cc1c(N)n(CCOC(=O)c2ccc(Cl)cc2)c2nc3ccccc3nc12 -16.3%
CC(C)(O)C1=C[N+](=O)CC=C1 16.1%
CCCS(=O)(=O)NC(=O)C1(C)CCCN(C(=O)c2ccnc(Cl)c2)C1 (configuration not stated) 15.3%
CCCC[C@@H]1CN=C(N)N1CCCC 15.9%
COc1ccc(N=C2C=CC(=O)O2)cc1 4.16%
Oc1c(CN2CCOCC2)ccc(CN2CCOCC2)c1O 14.4%
COC(=O)CN1C(C)=Nc2ccc(Br)cc2C1c1ccccc1 (configuration not stated) -27.1%
C[C@@H]1CN([C@H](C)CO)C(=O)CCCn2cc(nn2)CO[C@H]1CN(C)S(=O)(=O)c1ccc(Oc2ccccc2)nc1 17.8%
O=C(CCCN1C(=O)CCC1=O)Nc1ccc(Cl)c(C(F)(F)F)c1 3.74%
CCCCCc1ccc(-c2cn(Cc3ccc4ccccc4c3)nn2)cc1 -1.04%
O=C(c1ccc(CSc2ccccc2)cc1)N1CCCCCC1 -19.7%
CC(C)[C@@H](C(=O)OCC(=O)c1ccc2c(c1)NC(=O)CO2)N1C(=O)c2ccccc2C1=O 25.8%
Cc1ccc(-c2nc3c(C)cc(Br)cn3c2Cc2ccccc2)cc1 58%
Fc1cccc(Cc2c(-c3cccc(Cl)c3)nc3ccc(Br)cn23)c1 88.1%
NC(=O)C1CCN(C(=O)c2cn(-c3ccccc3)nc2-c2cccnc2)CC1 -2.49%
CC(O)(c1cccc(F)c1)c1nc(-c2ccc3c(c2)OCO3)cs1 (configuration not stated) 16%
CCOCCCNC(=S)Nc1ccc2nc(N3CCN(CC)CC3)cc(C)c2c1 46.7%
CCN(/N=C/c1ccc(N(C)C)cc1)c1nc2ccccc2[nH]1 -29.3%
Cc1cn([C@H]2C[C@H](O)[C@@H](CNC(=O)[C@H](N)Cc3cccnc3)O2)c(=O)[nH]c1=O 11.3%
Cc1ccc(-c2nc3c(Cl)cc(C(F)(F)F)cn3c2Cc2cccc(Cl)c2)cc1 41.1%
CCOP(=O)(OCC)C(Cc1ccccc1)N=C(c1ccccc1)c1ccccc1 (configuration not stated) -2.56%
CCOC(=O)CSc1ccccn1 3.79%
COc1cccc(NC(=O)COC(=O)CCOc2ccccc2OC)c1 -1.64%
Cc1cc(C)cc(N(CC(=O)NC2CCCC2)C(=O)CCC(=O)Nc2cc(C)on2)c1 23.6%
CCOC(=O)C1C(C)C(C(C)(C)C)N(S(=O)(=O)c2ccc(C)cc2)C1c1ccccc1 (configuration not stated) -15.7%
Cc1ccc(OCC(=O)OC(C)CN(C)Cc2ccccc2)cc1 (configuration not stated) 11.3%
CCCOc1ccc(F)cc1-c1cc(C(=O)Nc2ccc(F)c(Cl)c2)[nH]n1 -11.9%
Nc1nc2c(ncn2[C@@H]2O[C@H](CNCc3ccc(OCCCN4CCOCC4)cc3)[C@@H](O)[C@H]2O)c(=O)[nH]1 16.8%
Cc1ccc2nc(N(CCN(C)C)C(=O)C3=COCCO3)sc2c1 -6.05%
COCCN(C(=O)c1ccco1)c1nnc(-c2ccc(OC)cc2)s1 -3.55%
Cc1ccc(-c2nnc(-n3nnc4ccccc43)c3ccccc23)cc1 55.9%
Cc1ccc([C@H]2C[C@H](O)[C@@H](n3cc(COC(=O)c4ccccc4)nn3)CN2CC2CCCCC2)cc1 -1.43%
Cc1ccc(Nc2nc(C)cc(C)c2C(N)=O)cc1 19.4%
